20 molecules from PubChem BioAssay (Tox21) can be followed below.

The structures appear in SMILES notation. A number with no mark means an inactive call. Active and inactive are the calls of the source. Calls follow the shape of the dose curve; as a rule, active = well fitted curve in the direction sought with a large enough effect in the repeat runs; inconclusive = weak or mixed curves; inactive = flat fitted curve, though single readings scatter.
% is scaled to controls: 0 for no effect and ±100 for the full control effect.

This experiment is described as follows: qHTS assay to test for compound auto fluorescence at 590 nm (red) in HepG2 cells (AID 720674). Conditions: HepG2 autofluorescence, red 540/590 nm, 1 h; series mostly up to 91.3 µM. The method in brief:
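HepG2 cells, 2,000 per well in MEM with 10% FBS, attached overnight at 37 C, then got 23 nL compound or DMSO. After 1 hr at 37 C, 5% CO2, red fluorescence was read at 540/590 nm against Rose Bengal sodium as reference.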
On the technique in general: qHTS replaces the single test concentration by a dilution series.
Consider `COc1nc(C)nc(NC(=O)NS(=O)(=O)c2ccccc2OCCCl)n1`, for which the call was inactive.

With `CCCCNC(=S)NCCCC`, the call was inactive.

As to `CC(C)(C)c1cccc(O)c1`, the result was inactive.

For the molecule `O=C1CCC(C2CCCCC2)CC1`, the result was inactive.

Turning to `COC(=O)c1ccc2cc(C(=O)OC)ccc2c1`, the fluorescence, relative to Rose Bengal was 0.064% [at 18.6 µM].

Consider `CCCc1c2oc(C(=O)O)cc(=O)c2cc2c(=O)cc(C(=O)O)n(CC)c12`, for which the call was inactive.

Take `CC(CNC1CCCCC1)OC(=O)c1ccccc1` (stereo not given): the fluorescence, relative to Rose Bengal was -0.352% [at 18.6 µM].

In the case of `CC(C)OC(C)C`, the molecule was called inactive.

Consider `OCCN(CCO)c1ccccc1`, for which the call was inactive.

In the case of `O=C(C(Cl)Cl)N1CCOC12CCCCC2`, the result was inactive.

As for `CCCCCCCCCC#N`, the molecule was called inactive.

Consider `CCOC(=O)C(Br)c1ccccc1` (stereo not given), for which the molecule was called inactive.

Regarding `C[C@@H](N)C(=O)O`, the result was inactive.

On to `O=C1N(c2ccccc2)c2ccccc2C1(Cc1ccncc1)Cc1ccncc1`, for which the result was inactive.

Take `Cc1ccsc1C(=CCCN1CCC[C@@H](C(=O)O)C1)c1sccc1C`: the molecule was classed as inactive.

In the case of `C=CCc1cc(OC)c(O)c(C(=O)NCCO)c1`, the outcome was inactive.

Consider `CCc1cc(Cl)c(OC)c(C(=O)NC[C@@H]2CCCN2CC)c1O`, for which the result was inactive.

On to `CCCCOc1cc(C(=O)NCCN(CC)CC)c2ccccc2n1`, for which the fluorescence, relative to Rose Bengal was -0.403% [at 18.6 µM].

As for `CCC(=O)O[C@]1(C(=O)SCF)[C@H](C)C[C@H]2[C@@H]3C[C@H](F)C4=CC(=O)C=C[C@]4(C)[C@@]3(F)[C@@H](O)C[C@@]21C`, the fluorescence, relative to Rose Bengal was -0.521% [at 18.6 µM].

As for `NNS(=O)(=O)c1ccc(Oc2ccc(S(=O)(=O)NN)cc2)cc1`, the outcome was inactive.
